Rows were chosen to be rich in hits. Some 3.8% of all compounds tested hit in one or more screens of this group.
OvCa metastasis: Primary qHTS assay for Inhibitors of ovarian cancer metastasis using an organotypic tumor microenvironment (TME) model; SKOV3ip1-GFP adhesion/invasion on 3D omental model, fluorescence; Potency, µM (titrated, usually from 45.8 µM), usual class: inhibitors; actives 0.1% (n = 46,000); AID 1963576, 2024; note: nearly all actives have a fitted effect of over 65% in size
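Adhesion/invasion was scored as fixed GFP-labeled SKOV3ip1 cell counts (488/509 nm), normalized to DMSO and tomatine controls. Cancer cells in serum-free medium, with four compound doses (0.36-46 umol/L), sat 2 hr at RT then 16 hr at 37 C on a 48 hr fibroblast/mesothelial/ECM culture.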
DRV1 agonist: qHTS for Agonists of Human Resolvin D1 Receptor DRV1; Probable G-protein coupled receptor 32 (Homo sapiens), O75388; CHO-K1 GPR32 beta-arrestin PathHunter luminescence, 90 min; zero percent set by DMSO-only wells; AID 1346428, 2018; actives 2.5% (n = 48,000); activation, % at 76.9 µM;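 active = activation of at least 60% and not above a set upper limit, about 1 call in 100 departs from these limits; inconclusive = activation of 40% to 60%, or above that upper limit; inactive = activation under 40%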
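GPR32 activation in stably transfected CHO-K1 cells, detected as beta-arrestin recruitment by enzyme-fragment complementation. Compound exposure: 90 min, 37 °C.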
FH mod: Identification of activators of human fumarate hydratase by quantitative high-throughput screening; Potency, µM (highest dose often 79.9 µM), most hits filed as inhibitors; FH coupled MDH/diaphorase resazurin fluorescence, 15 min; actives 0.22% (n = 54,000); AID 1347055, 2019; note: the screen sought activators but most active calls are inhibition curves; nearly all actives have a fitted effect of over 45% in size
NTMT1 inhibitor: Primary qHTS for Inhibitors of N-terminal methyltransferase 1 (NTMT1): MTaseGlo Assay. N-terminal Xaa-Pro-Lys N-methyltransferase 1 (Homo sapiens), Q9BV86. NTMT1 MTase-Glo SAH luminescence, purified enzyme. Potency, µM (doses to about 114 µM), actives largely listed as inhibitors. actives 2.5% (n = 59,000); note: nearly all actives have a fitted effect of over 65% in size
Target sequence (Q9BV86 whole entry, looked up): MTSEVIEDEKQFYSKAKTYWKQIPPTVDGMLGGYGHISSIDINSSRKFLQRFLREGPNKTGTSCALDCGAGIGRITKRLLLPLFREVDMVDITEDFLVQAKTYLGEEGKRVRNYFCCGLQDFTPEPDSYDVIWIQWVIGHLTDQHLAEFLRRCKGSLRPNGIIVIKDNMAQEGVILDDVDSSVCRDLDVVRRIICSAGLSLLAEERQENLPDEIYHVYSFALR
DYRK1A inh-1: Assay for Inhibitors of Dual-Specificity Tyrosine-(Y)-Phosphorylation Regulated Kinase 1A (Kinase-Glo assay) | recombinant DYRK1A, Kinase-Glo ATP depletion luminescence | AID 2705, 2010 | actives 80% (n = 100) | shares compounds with NTMT1 inhibitor | Potency, µM (top dose mostly 76.9 µM), most hits filed as inhibitors
CLK4 inh-1: Confirmation Assay for Inhibitors of CDC-like Kinase 4 (Kinase-Glo Assay): SAR round 2; actives 90% (n = 90); Potency, µM (series often up to 76.9 µM), usual class: inhibitors; recombinant Clk4, Kinase-Glo ATP luminescence, 4.5 h; shares compounds with NTMT1 inhibitor
Target sequence (Q9HAZ1 whole entry, looked up): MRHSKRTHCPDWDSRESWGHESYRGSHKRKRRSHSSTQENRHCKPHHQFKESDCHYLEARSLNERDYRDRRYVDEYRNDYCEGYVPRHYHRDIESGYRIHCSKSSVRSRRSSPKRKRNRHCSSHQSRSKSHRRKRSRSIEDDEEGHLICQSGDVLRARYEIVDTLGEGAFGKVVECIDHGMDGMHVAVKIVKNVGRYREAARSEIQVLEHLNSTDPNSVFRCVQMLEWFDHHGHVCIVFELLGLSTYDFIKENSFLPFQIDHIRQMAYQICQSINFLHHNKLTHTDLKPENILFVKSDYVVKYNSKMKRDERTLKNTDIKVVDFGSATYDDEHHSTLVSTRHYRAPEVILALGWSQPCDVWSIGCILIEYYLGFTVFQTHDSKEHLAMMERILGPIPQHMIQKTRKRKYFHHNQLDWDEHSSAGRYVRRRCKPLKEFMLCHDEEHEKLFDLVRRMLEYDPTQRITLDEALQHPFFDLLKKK
CLK4 inh-2: Kinase Inhibition Study on Inhibitors of CDC-like Kinase 4 (Reaction Biology data): SAR round 2; shares compounds with NTMT1 inhibitor; Reaction Biology kinase assay, 10 uM ATP; Potency, µM, most hits filed as inhibitors; actives 100% (n = 65); AID 504421, 2011; calls by dose curve
DYRK1A inh-2: Kinase Inhibition Study on Inhibitors of Dyrk1a (Reaction Biology data) | actives 90% (n = 65) | AID 504424, 2011 | Reaction Biology kinase assay, 10 uM ATP | shares compounds with NTMT1 inhibitor | Potency, µM, actives largely listed as inhibitors;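 active = compounds that showed inhibition of Dyrk1a and received a fitted potency; inactive = compounds that showed no inhibition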
CLK2 RBC: Kinase Inhibition Study on Inhibitors of CDC-like Kinase 2 (Reaction Biology data); shares compounds with NTMT1 inhibitor; Reaction Biology kinase assay, 10 uM ATP; Potency, µM, most hits filed as inhibitors; actives 90% (n = 65);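 active = compound that inhibits Clk2 kinase in the dose series, with an IC50 potency reported; inactive = no inhibition seen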
CLK3 inh: Kinase Inhibition Study on Inhibitors of CDC-like Kinase 3 (Reaction Biology data). actives 40% (n = 65). Potency, µM, most hits filed as inhibitors. shares compounds with NTMT1 inhibitor. AID 504428, 2011. recombinant CLK3 kinase assay, 10 uM ATP;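 active = compounds that inhibited Clk3 enough in the ten-dose series to give a half-maximal potency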
DYRK1B RBC: Kinase Inhibition Study on Inhibitors of Dyrk1b (Reaction Biology data); actives 80% (n = 65); AID 504429, 2011; Recombinant Dyrk1b kinase assay, 10 uM ATP; shares compounds with NTMT1 inhibitor; Potency, µM, hits mostly inhibitors;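 active = compounds whose dose response shows an inhibitor phenotype against the kinase Dyrk1b; inactive = compounds showing no inhibitor phenotype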
CLK1 inh: Kinase Inhibition Study on Inhibitors of CDC-like Kinase 1 (Reaction Biology data). shares compounds with NTMT1 inhibitor. recombinant Clk1 kinase assay, 10 uM ATP. Potency, µM, actives largely listed as inhibitors. actives 90% (n = 65). AID 504430, 2011;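 active = compounds that block the splicing kinase Clk1 enough to give a fitted half-inhibition concentration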
NNMT counter: Counterscreen qHTS for Inhibitors of N-terminal methyltransferase 1 (NTMT1): NNMT MTaseGlo assay; shares compounds with NTMT1 inhibitor; NNMT MTase-Glo luminescence, SAH detection; AID 1645878, 2021; Potency, µM (doses to about 57.1 µM), hits mostly inhibitors; actives 10% (n = 120)
Large screens that a line does not name were inactive (follow-up assays come after a bar, where shown); ! = not confirmed by another sample. Unless noted, calls come from the whole dose curve; as a rule, active = well fitted curve in the direction sought with a large enough effect; inconclusive = small, poorly fitted or top-dose-only effect, or another doubt; inactive = no such curve, though single readings can be large; an effect the other way counts as inactive or inconclusive.

CN(CC1CCCCC1)c1ncnc2ccc(-c3ccc4c(c3)OCO4)cc12	none (no result: OvCa metastasis, DRV1 agonist, FH mod, NTMT1 inhibitor) | CLK4 inh-1 0.058µM
O=C(COc1ccc(F)cc1)Nc1ccc2nc(SCC(=O)N3CCc4ccccc43)sc2c1	none
CCc1ccccc1NC(=O)CSc1ncc2c(n1)-c1ccccc1N(C)S2(=O)=O	none
Cc1ccsc1CN(C)c1ncnc2ccc(-c3ccc([C@@H](C)O)o3)cc12	NTMT1 inhibitor 8.9µM! (no result: OvCa metastasis, DRV1 agonist, FH mod) | CLK4 inh-1 0.16µM
CSc1ncc(Cl)c(C(=O)Nc2c(C(=O)Nc3cccc(Cl)c3)oc3ccccc23)n1	none
c1coc(CNc2ncnc3ccc(-c4ccc5c(c4)OCO5)cc23)c1	none (no result: OvCa metastasis, DRV1 agonist, FH mod, NTMT1 inhibitor) | CLK4 inh-1 0.037µM | CLK4 inh-2 0.079 | DYRK1A inh-2 0.084µM | CLK2 RBC 0.3µM | CLK3 inh 2.6µM | DYRK1B RBC 0.53µM | CLK1 inh 0.19µM
CN(Cc1nccs1)c1ncnc2ccc(-c3ccc4c(c3)OCO4)cc12	NTMT1 inhibitor 7.1µM (no result: OvCa metastasis, DRV1 agonist) | DYRK1A inh-1 0.065µM | CLK4 inh-2 0.02 | DYRK1A inh-2 0.051µM | CLK2 RBC 0.59µM | CLK3 inh 4.7µM | DYRK1B RBC 0.18µM | CLK1 inh 0.028µM
CCOC(=O)c1cccc(NC(=O)CSc2cc(=O)n(C)c3ccccc23)c1	FH mod inconclusive
CCCn1c(C)nc2c(N3CCN(C)CC3)nc(C)nc21	none (no result: OvCa metastasis, DRV1 agonist, FH mod)
NCCNc1ncnc2ccc(-c3ccc4c(c3)OCO4)cc12	none (no result: OvCa metastasis, DRV1 agonist, FH mod, NTMT1 inhibitor) | DYRK1A inh-1 0.18µM | CLK4 inh-2 8.4 | DYRK1A inh-2 5.5µM | CLK2 RBC 6.4µM | CLK3 inh 15µM | DYRK1B RBC inactive | CLK1 inh 5.6µM
Cc1[nH]c(/C=C2\C(=O)Nc3cc(-c4ccccc4)ccc32)c(C)c1CCC(=O)O	NTMT1 inhibitor inconclusive (no result: OvCa metastasis, DRV1 agonist) | NNMT counter inactive
Cc1ccc(-c2ccc3ncc4c(c3n2)n(C2CCN(C(=O)[C@H](C)O)CC2)c(=O)n4C)cn1	NTMT1 inhibitor 16µM (no result: OvCa metastasis, DRV1 agonist) | NNMT counter inconclusive
CCOc1ccc(NC(=O)N2CCN(Cc3cc(=O)n4nc(-c5ccc(OC)cc5)sc4n3)CC2)cc1	none
OCc1ccc(-c2ccc3ncnc(NCC4CCCO4)c3c2)o1 (stereo not drawn)	none (no result: OvCa metastasis, DRV1 agonist, FH mod, NTMT1 inhibitor) | CLK4 inh-2 13 | DYRK1A inh-2 inactive | CLK2 RBC inactive | CLK3 inh inactive | DYRK1B RBC 45µM | CLK1 inh 50µM
Cn1c(=O)c2c(-c3ccc(Br)cc3)n(Cc3ccc(F)cc3)cc2n(C)c1=O	none
CCc1nc(C(N)=O)c(Nc2ccc(N3CCC(N4CCN(C)CC4)CC3)c(OC)c2)nc1NC1CCOCC1	NTMT1 inhibitor 20µM (no result: OvCa metastasis, DRV1 agonist) | NNMT counter inactive
Cc1ccc(C2=Nc3ccccc3NC(c3ccncc3)=N2)cc1	none
c1csc(CNc2ncnc3ccc(-c4ccc5c(c4)OCO5)cc23)n1	none (no result: OvCa metastasis, DRV1 agonist, FH mod) | CLK4 inh-1 0.046µM | CLK4 inh-2 0.05 | DYRK1A inh-2 0.07µM | CLK2 RBC 0.41µM | CLK3 inh 3.5µM | DYRK1B RBC 0.45µM | CLK1 inh 0.18µM
Cc1ccc(CN(C)c2ncnc3ccc(-c4ccc(C(=O)O)o4)cc23)o1	none (no result: OvCa metastasis, DRV1 agonist, FH mod) | CLK4 inh-1 0.52µM
Cc1cc(C)n2nc(CNC(=O)c3cccc(Cl)c3)nc2n1	none
Cc1ccc(Nc2nc(-c3ccccc3)nc3ccccc23)cc1	DRV1 agonist inconclusive, FH mod inconclusive
COc1ccc(CNC(=O)CCNS(=O)(=O)c2ccc3c(c2)oc(=O)n3C)cc1	FH mod inconclusive
CC(=O)Nc1ccc(NC(=O)CSc2nccn2Cc2ccc3c(c2)OCO3)cc1	none
Cc1nc2cccnc2n1C1CCN(C(=O)Nc2ccccc2)CC1	none

Screening data (PubChem BioAssay)
